The source of these data is PubChem BioAssay (NCATS).

SMILES strings stand for the structures. Values joined by “and” are separate entries in the source; they are usually repeats but may differ in a detail not shown here. Identical values can stand only once. Values without a mark were called inactive. Inconclusive results are not listed. Active and inactive are the calls of the source. Unless noted, calls come from the whole dose curve; as a rule, active = well fitted curve in the direction sought with a large enough effect; inconclusive = small, poorly fitted or top-dose-only effect, or another doubt; inactive = no such curve, though single readings can be large; an effect the other way counts as inactive or inconclusive. Bridge positions count the residues as written; N and C are the ends. Square brackets hold non-standard residues; d marks the D form. Peptide text beside a SMILES is read from it. * marks the point of attachment. Octanoyl(6-Me) = CCC(C)CCCCC(=O)*; Dab = NCC[CH](N)C(=O)O

The nature of test [1]: Cellular Toxicity (caspase-3) NIH 3T3 (AID 666).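 Note: caspase signal read after 16 h compound exposure; 0% = DMSO basal and 100% = 100 µM tamoxifen stimulation.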 The procedure, abridged: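 Activity: caspase-3/7 induction, NIH 3T3 cells, 16 hr treatment at 37°C, luminescent Caspase-Glo detection; AC50 via Hill equation.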
Test [2] deals with Androgen receptor (Homo sapiens) (UniProt P10275). The experiment in a line: qHTS assay for small molecule agonists of androgen receptor signaling (AID 588515; active = well fitted curve in the direction sought with a large enough effect in the signal ratio, with a control signal flat; the % refers to the signal ratio; note: % is set by controls: 0 for no effect and ±100 for the full control effect). The settings on record: AR-UAS-bla HEK293, beta-lactamase ratio, agonist 16 h; hits give high values. The procedure, abridged: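 Stimulation of an AR-responsive β-lactamase reporter in GripTite HEK293 cells was measured after 16 h compound exposure at 37 °C, via CCF4 fluorescence after 2 h RT. EC50 from Hill fits, normalized to R1881 at 30 nM.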
A general note: Quantitative high-throughput screening tests each substance at several concentrations.

Test [3] has the same target. The experiment in a line: qHTS assay for small molecule antagonists of androgen receptor signaling (AID 588516; active = well fitted curve in the direction sought with a large enough effect in the signal ratio, with a control signal flat, not every such curve was filed as active; the % refers to the signal ratio; note: % is set by controls: 0 for no effect and ±100 for the full control effect). The procedure, abridged:
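Antagonist mode: inhibition of R1881-stimulated (10 nM final) bla reporter in GeneBLAzer AR HEK 293 cells, 16 h at 37C, compounds titrated. IC50 and efficacy from Hill-equation fits of 405/460–530 nm FRET ratios.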

Test [4] can be described thus: qHTS assay for small molecule agonists of the antioxidant response element (ARE) signaling pathway (AID 651741; active = well fitted activation curve with a large enough effect in the signal ratio; the % refers to the signal ratio; note: potency is the fitted concentration of half-maximal effect; for activation: % of control where 0% means no effect). The procedure, abridged:
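HepG2 ARE-bla reporter cells, 2,000/well; 5 h settle at 37 C/5% CO2; compound pin transfer (23 nL, DMSO); 16 h at 37 C; LiveBLAzer B/G FRET substrate, 2 h RT; fluorescence intensity read.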

Test [5] is described as follows: Cell Viability - LYMP2-021 (AID 974).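 Note: compound exposure lasts 24 hours at 37 °C; % is set by controls: 0 for no effect and ±100 for the full control effect; nearly all actives have a fitted effect of over 55% in size.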 The procedure, abridged: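 In qHTS format, compounds are tested against 2500 lymphoblastoid cells per well for 24 h; viable cell number is inferred from ATP-driven luciferase light, and Hill-equation fitting yields AC50 values.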
Test [6] deals with Bile acid receptor (Homo sapiens) (UniProt Q96RI1). The experiment in a line: qHTS assay for small molecule antagonists of farnesoid X receptor signaling (AID 588526; calls by dose curve; note: % is set by controls: 0 for no effect and ±100 for the full control effect). The procedure, abridged:
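Antagonist mode: titrated compounds tested against chenodeoxycholic acid stimulation (normalized to 50 uM CDCA and DMSO) in GeneBLAzer HEK293T cells for 16 h. Beta-lactamase read by CCF4 fluorescence; IC50 from Hill fits.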

The nature of test [7]: qHTS assay for cell viability of the p53RE-bla HCT-116 cell line (AID 743292). Note: % is set by controls: 0 for no effect and ±100 for the full control effect; nearly all actives have a fitted effect of over 55% in size. The procedure, abridged: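 HCT-116 p53RE-bla cells seeded 4,000/well; 5 h at 37 C; compound (DMSO) added; 16 h at 37 C; CellTiter-Glo added, 30 min RT; luminescence read.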
A short description of test [8]: Cell Viability - LYMP2-015 (AID 971).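 Note: 0% = DMSO only and full effect = 92 µM tetraoctylammonium bromide; nearly all actives have a fitted effect of over 55% in size.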 The procedure, abridged:
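AC50 values reflect Hill-model fits of ATP-based luminescence (CellTiter-Glo) from a human lymphoblastoid line, 2500 cells/well, treated 24 hr at 37 C.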

Test [9] in a line: qHTS assay to identify small molecules that stimulate interleukin-8 (IL-8) secretion (AID 651758; active = well fitted activation curve with a large enough effect in the signal ratio; the % refers to the signal ratio; note: potency is the fitted concentration of half-maximal effect; for activation: 0% is about no effect). Summed up: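 Compounds are added to THP-1 cells (2000 per well) and left 16 hrs at 37 C. A labeled anti-IL-8 antibody pair is then added, and IL-8 secretion is measured by time-resolved FRET after 1-3 hrs at room temperature.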
Test [10] in a line: Confirmation and Secondary Assay for Modulators of Hemoglobin Beta Chain Splicing at IVS2 654 locus (AID 910).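 Note: HeLa cells stably carrying EGFP split by mutant beta-globin IVS2-654 intron.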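 Note: potency is the fitted concentration of half-maximal effect; potency of activators that raise GFP signal by restoring correct splicing.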 Summed up: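 HeLa cells stably expressing EGFP interrupted by β-globin IVS2-654 intron, seeded overnight in Opti-MEM/2% FCS, then treated 2 days at 37 °C. Restored splicing read as total peak GFP intensity per well by laser scanning cytometry (488 nm excitation, 500–520 nm emission); 500 nM antisense PNA as control.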

The nature of test [11]: Confirmation and Secondary Assay for Modulators of Hemoglobin Beta Chain Splicing at IVS2 705 locus (AID 930).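 For activation: HeLa cells stably expressing the EGFP-705 splicing reporter; % of control where 0% means no effect.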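 Note: GFP fluorescence per well restored by corrected splicing of the IVS2-705 intron in EGFP.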 Note: potency is the fitted concentration of half-maximal effect. Summed up:
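HeLa EGFP-705 reporter; 500 cells/well, o/n 37C 5% CO2; cpd 2 d; 488 ex/500-520 em laser scan; total peak GFP intensity/well. Ref: 500 nM […] antisense PNA.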

The nature of test [12]: qHTS Assay for Identifying Gametocytocidal Compounds (AID 743244).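 For max response: % is set by controls: 0 for no effect and ±100 for the full control effect; actives lower the fluorescent signal which means gametocytes are killed.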 Note: potency is the fitted concentration of half-maximal effect. The settings on record: P. falciparum 3D7 stage III-V gametocytes, alamarBlue, 72 h; max response: hits give low values. Summed up: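 Using 20,000 stage III–V 3D7 gametocytes per well, compounds were incubated 72 h under 37 °C/5% CO2. Viability was then assessed by 24 h alamarBlue reduction, measured fluorometrically at 525/598 nm.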

For test [13], the target named is Cytochrome P450 3A4 (Homo sapiens) (UniProt P08684). The experiment in a line: qHTS Assay for Activators of Cytochrome P450 3A4 (AID 885). Note: nearly all actives have a fitted effect of over 65% in size. Summed up: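 Luminescent readout of luciferin formed from 25 uM Luciferin-PPXE (KM level) by 20 nM CYP3A4 in 200 mM KPO4, with 60 min NADPH-driven reaction at room temperature after 10 min compound exposure. Ketoconazole (57 uM) defined 100% inhibition.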

Test [14] addresses Cytochrome P450 1A2 (Homo sapiens) (UniProt P05177). The experiment in a line: p450-cyp1a2 (AID 410; calls by dose curve; note: potency is the fitted concentration of half-maximal effect). The procedure, abridged: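 Read-out is luminescence from luciferin produced by CYP1A2 demethylation of Luciferin-ME (100uM, at Km). Detection reagent stopped the 60 min NADPH-dependent reaction; signals were normalized to 57 uM furafylline.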
Test [15] has as its target Glucocorticoid receptor (Homo sapiens) (UniProt P04150). The experiment in a line: GR-GFP Redistribution (AID 450;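 active = compounds whose dose series gives a full or clear partial fitted curve of increased nuclear translocation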; note: potency is the fitted concentration of half-maximal effect). The settings on record: U2OS GR-GFP nuclear translocation, laser cytometry, 2 h.
The target of test [16] is Cytochrome P450 2D6 (Homo sapiens) (UniProt P10635). The experiment in a line: qHTS Assay for Inhibitors and Substrates of Cytochrome P450 2D6 (AID 891). Note: nearly all actives have a fitted effect of over 60% in size. Note: potency is the fitted concentration of half-maximal effect. Summed up:
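Luminescent read-out of luciferin formed by 5 nM human CYP2D6 demethylating 30 uM Luciferin-ME EGE (Km level) over 60 min at room temperature after NADPH regeneration addition. Data normalized to full inhibition by 1.43 uM quinidine.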

The nature of test [17]: Cell Viability - LYMP1-002 - Assay at 40 hr (AID 994). Note: nearly all actives have a fitted effect of over 60% in size. Note: potency is the fitted concentration of half-maximal effect. Summed up:
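Concentration-dependent ATP loss after 40 hr treatment at 37 C defined toxicity; AC50 values were obtained by fitting the standard Hill equation.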

Test [18] is described as follows: Cell Viability - SH-SY5Y (AID 544).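 Note: cells exposed to compound for 40 hours; 0% = DMSO alone and -100% = 100 µM tamoxifen; nearly all actives have a fitted effect of over 55% in size.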 Summed up:
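Quantitative HTS in SH-SY5Y neuroblastoma cells, 40 hr treatment at 37 °C, ATP content by luciferase luminescence; AC50 from Hill fits.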

A short description of test [19]: NFAT Signaling Pathway (AID 444; active = well fitted curve in either direction with a large enough effect, not every such curve was filed as active;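 note: carbachol stimulus at about its EC50 of 1 µM final; % is set by controls: 0 for no effect and ±100 for the full control effect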). The settings on record: Jurkat NFAT-bla M1, carbachol, beta-lactamase ratio, 5 h; at 7.69 µM (top of the series) unless noted. Summed up: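 Jurkat cells with NFAT-driven β-lactamase reporter and co-expressed M1 receptor, stimulated with carbachol (final 1 uM, ~EC50), compound titration, 5 h at 37 °C. CCF4 loaded 1 h at RT; 460/530 nm ratio gave %activity and AC50.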

The nature of test [20]: Stat Signaling Pathway (AID 446; active = well fitted curve in either direction with a large enough effect, not every such curve was filed as active). The procedure, abridged: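 FRET read-out (405 nm excitation, 460/530 nm emission) of a beta-lactamase reporter under a STAT-inducible element in ME-180 cervical carcinoma cells. Cells with compound receive 40 pM IL-6 for 5 h. Values are normalised to AC90 stimulation and AC90 JAK-inhibitor controls.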

Bile acid receptor (Homo sapiens), sequence (Q96RI1 whole entry, looked up): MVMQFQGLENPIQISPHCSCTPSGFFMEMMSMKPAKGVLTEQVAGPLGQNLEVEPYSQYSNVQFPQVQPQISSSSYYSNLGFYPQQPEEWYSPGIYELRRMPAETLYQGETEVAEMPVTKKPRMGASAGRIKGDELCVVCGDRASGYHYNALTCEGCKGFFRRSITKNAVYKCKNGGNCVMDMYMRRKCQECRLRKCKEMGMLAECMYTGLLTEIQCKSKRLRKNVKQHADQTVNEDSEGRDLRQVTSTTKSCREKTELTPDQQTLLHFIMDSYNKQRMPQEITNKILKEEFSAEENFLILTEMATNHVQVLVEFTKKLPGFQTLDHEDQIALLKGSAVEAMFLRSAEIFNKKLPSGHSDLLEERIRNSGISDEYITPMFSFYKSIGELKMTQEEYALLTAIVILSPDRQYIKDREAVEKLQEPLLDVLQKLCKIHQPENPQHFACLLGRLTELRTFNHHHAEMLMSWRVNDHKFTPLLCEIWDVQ
Androgen receptor (Homo sapiens), sequence (P10275 whole entry, looked up): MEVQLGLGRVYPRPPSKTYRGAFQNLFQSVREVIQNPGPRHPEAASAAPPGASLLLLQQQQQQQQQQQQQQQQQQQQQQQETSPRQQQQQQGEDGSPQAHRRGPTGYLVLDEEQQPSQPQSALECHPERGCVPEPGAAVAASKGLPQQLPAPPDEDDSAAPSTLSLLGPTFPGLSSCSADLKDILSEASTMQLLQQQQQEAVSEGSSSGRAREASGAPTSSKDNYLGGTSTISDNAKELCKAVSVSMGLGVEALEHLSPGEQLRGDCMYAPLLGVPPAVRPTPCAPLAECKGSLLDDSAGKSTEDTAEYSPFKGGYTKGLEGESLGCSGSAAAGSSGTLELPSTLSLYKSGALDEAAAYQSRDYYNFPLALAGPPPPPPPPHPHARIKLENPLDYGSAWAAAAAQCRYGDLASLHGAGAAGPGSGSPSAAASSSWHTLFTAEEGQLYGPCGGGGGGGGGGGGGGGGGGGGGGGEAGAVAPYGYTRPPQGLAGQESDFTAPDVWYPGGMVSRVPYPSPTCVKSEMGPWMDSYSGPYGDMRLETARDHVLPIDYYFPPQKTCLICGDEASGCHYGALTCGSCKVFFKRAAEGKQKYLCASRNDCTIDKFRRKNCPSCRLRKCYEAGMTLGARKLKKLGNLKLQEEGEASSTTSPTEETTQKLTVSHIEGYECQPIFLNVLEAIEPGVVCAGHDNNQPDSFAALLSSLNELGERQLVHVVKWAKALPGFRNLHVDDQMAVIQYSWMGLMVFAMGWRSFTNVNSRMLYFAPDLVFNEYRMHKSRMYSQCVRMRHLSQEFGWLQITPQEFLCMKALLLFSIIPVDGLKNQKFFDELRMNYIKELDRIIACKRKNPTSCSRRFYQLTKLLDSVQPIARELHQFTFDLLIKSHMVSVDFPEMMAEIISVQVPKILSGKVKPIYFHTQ
Cytochrome P450 3A4 (Homo sapiens), sequence (P08684 whole entry, looked up): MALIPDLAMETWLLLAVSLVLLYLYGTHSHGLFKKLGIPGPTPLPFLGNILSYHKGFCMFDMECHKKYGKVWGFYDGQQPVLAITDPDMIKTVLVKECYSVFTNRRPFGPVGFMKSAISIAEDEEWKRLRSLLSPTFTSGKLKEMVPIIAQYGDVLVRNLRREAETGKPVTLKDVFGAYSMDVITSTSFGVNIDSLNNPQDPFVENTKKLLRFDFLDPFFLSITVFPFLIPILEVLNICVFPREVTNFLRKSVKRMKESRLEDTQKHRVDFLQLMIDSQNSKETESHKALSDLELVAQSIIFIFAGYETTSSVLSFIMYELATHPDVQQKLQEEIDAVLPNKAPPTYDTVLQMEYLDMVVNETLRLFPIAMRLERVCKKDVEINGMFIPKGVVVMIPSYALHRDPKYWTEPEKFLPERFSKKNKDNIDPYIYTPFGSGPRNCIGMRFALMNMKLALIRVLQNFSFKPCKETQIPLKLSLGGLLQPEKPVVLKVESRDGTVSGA
Cytochrome P450 2D6 (Homo sapiens), sequence (P10635 whole entry, looked up): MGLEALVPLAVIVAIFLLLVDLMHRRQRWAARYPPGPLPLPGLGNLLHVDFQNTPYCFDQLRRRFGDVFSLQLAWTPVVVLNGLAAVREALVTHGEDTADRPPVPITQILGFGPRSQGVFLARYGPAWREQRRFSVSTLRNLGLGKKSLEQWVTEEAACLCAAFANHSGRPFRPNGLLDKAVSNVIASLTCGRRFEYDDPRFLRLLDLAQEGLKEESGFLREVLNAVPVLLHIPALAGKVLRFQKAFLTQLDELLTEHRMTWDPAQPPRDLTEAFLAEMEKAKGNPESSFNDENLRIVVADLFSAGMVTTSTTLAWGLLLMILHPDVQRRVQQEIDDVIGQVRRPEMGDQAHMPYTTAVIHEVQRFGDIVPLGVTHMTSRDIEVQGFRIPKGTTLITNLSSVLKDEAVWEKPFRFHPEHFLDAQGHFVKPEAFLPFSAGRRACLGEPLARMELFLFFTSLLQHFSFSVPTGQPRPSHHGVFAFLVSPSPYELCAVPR
Glucocorticoid receptor (Homo sapiens), sequence (P04150 whole entry, looked up): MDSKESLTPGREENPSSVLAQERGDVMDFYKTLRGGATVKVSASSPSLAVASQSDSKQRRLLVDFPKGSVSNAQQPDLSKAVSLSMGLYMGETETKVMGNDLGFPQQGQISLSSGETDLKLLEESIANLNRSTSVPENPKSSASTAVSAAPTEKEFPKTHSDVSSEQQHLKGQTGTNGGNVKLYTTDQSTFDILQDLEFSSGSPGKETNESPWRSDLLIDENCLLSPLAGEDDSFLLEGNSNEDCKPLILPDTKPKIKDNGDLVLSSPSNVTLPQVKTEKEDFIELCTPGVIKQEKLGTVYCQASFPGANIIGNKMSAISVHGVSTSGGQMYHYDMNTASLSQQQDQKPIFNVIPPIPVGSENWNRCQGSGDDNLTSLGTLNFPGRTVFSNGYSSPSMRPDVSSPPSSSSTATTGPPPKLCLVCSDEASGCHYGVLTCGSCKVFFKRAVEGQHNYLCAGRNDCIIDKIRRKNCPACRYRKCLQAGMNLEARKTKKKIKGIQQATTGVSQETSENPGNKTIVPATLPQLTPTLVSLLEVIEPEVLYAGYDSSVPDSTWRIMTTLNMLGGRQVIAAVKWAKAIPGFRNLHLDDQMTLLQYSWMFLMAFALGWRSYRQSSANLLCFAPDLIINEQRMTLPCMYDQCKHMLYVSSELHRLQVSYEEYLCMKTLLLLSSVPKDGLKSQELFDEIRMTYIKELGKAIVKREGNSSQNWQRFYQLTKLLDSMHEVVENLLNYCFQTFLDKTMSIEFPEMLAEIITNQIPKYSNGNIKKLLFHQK
Cytochrome P450 1A2 (Homo sapiens), sequence (P05177 whole entry, looked up): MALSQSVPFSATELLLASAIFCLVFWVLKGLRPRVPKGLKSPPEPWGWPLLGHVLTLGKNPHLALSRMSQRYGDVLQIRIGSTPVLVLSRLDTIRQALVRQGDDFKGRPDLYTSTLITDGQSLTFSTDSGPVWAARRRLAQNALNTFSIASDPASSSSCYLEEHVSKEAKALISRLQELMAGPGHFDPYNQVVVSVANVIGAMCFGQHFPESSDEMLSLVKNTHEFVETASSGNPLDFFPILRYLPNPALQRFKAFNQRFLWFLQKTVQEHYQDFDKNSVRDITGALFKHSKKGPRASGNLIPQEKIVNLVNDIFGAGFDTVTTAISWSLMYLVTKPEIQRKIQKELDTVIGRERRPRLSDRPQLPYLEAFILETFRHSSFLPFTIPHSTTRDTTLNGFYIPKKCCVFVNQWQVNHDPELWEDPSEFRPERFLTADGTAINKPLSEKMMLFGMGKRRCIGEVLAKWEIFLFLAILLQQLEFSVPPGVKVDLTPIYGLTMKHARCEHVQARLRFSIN

With `O=C(O)c1ccccc1C(c1ccc(O)cc1)c1ccc(O)cc1`, the molecule was called inactive in [1] and in test [3]. For the same molecule, in test [2], the activation is 7.12% and 7.97%. For the same molecule, the Potency entry in [4] was “inactive”.
As to `O=S(=O)(O)c1ccccc1`, the Potency entry in test [5], in test [4] and in [7] was “inactive” throughout. In [6], the outcome was inactive.
Regarding `c1ccc2scnc2c1`, the Potency entry in test [8], in test [9] and in test [7] was “inactive” each time.
`CCC(C)CCCCC(=O)NC(CCN)C(=O)NC(C(=O)NC(CCN)C(=O)NC1CCNC(=O)C(C(C)O)NC(=O)C(CCN)NC(=O)C(CCN)NC(=O)C(CC(C)C)NC(=O)C(Cc2ccccc2)NC(=O)C(CCN)NC1=O)C(C)O` (stereo unspecified) ({Octanoyl(6-Me)}-[Dab]T[Dab][Dab][Dab]FL[Dab][Dab]T; lactam 4-C; configuration not given here): the Potency entry in [10] and in [11] was “inactive” in each case.
For the molecule `N[C@@H](C(=O)N[C@@H]1C(=O)N2C(C(=O)O)=C(Cl)CC[C@H]12)c1ccccc1`, the max response in test [12] is 3.49%.
For the molecule `COc1cc(/C=C/C(=O)N2CCC=CC2=O)cc(OC)c1OC`, in [13], the molecule was classed as inactive. The Potency result in test [10] and in [11] was “inactive” throughout.
Take `O=c1cc(-c2cccc(O)c2)oc2c(O)c(O)ccc12`: the Potency was 0.1 µM (active) in [14] and more than 46 µM in test [15]. Further, in test [13], the result was inactive. In addition, the Potency result in [16] is “inactive”.
As to `CCCCCCCCCCCCC[N+](C)(C)Cc1ccccc1`, the Potency entry in [10] and in [11] was “inactive” throughout.
For `Nc1nc(-c2ccc(Cl)c(Cl)c2)c(-c2ccncc2)s1`, the call in test [13] was inactive.
For `O=C1CCc2ccccc2O1`, in test [17], the Potency result is “inactive”.
On to `C/C=C\c1ccc(OC)cc1`, for which the Potency result in [10], in test [11], in test [8], in [5], in test [9] and in test [7] was “inactive” throughout. Further, in [6], the molecule was classed as inactive.
As for `Cc1cccc([N+](=O)[O-])c1C`, the Potency result in test [18], in [4] and in test [9] was “inactive” throughout. Also, the outcome in test [1] and in [3] was inactive. Also, in test [2], the activation is 2.99% and 5.65%.
`CN1CC[C@H](CN2c3ccccc3Sc3ccccc32)C1`: the Potency is 5.01 µM (active) in test [14], 0.126 µM (active) in test [16] and 18.7 µM (active) in test [12]. The activity change, negative = inhibition in [19] is -75.3% (active). The molecule was classed as inactive in test [20].
On to `CC1(C)CC(N=C=O)CC(C)(CN=C=O)C1` (stereo unspecified), for which the outcome in [1] and in test [6] was inactive. Besides, the Potency entry in [8], in [4] and in test [7] was “inactive” throughout.
On to `N=C(N)c1ccc(OCCCOc2ccc(C(=N)N)cc2Br)c(Br)c1`, for which, in [12], the Potency is 7.08 µM (active).
For `CCC(O)OC(O)CC` (stereo unspecified), the Potency entry in [18], in test [9] and in test [7] was “inactive” in each case. Besides, the molecule was classed as inactive in [1].
With `O=C1c2ccccc2C(=O)C1c1ccc2ccccc2n1`, in test [19], the activity change, negative = inhibition is 21.8% [at 17.2 µM]. For the same molecule, the molecule was classed as inactive in test [20] and in test [13]. For the same molecule, the Potency is more than 20.6 µM in test [15]; 1.37 µM (active) and 1.5 µM (active) in test [4]. The Potency entry in test [18], in test [17] and in test [7] was “inactive” in each case.
As for `NC1=NC(S)C2N=CN=C2N1` (stereo unspecified), the Potency in [10] was 2 µM (active); in test [11], 5.01 µM (active); in test [17] it was 2 µM (active); in [4] it was 33.5 µM (active); in [9], 66.8 µM (active).
